Rows were chosen to be rich in hits. Some 1.7% of all compounds tested hit in one or more screens of this group.
rTrxR1 inhibitor = rat TrxR1 inhibition; recombinant rTrxR1, NADPH fluorescence consumption, selenite substrate; O89049; 390,000 compounds, 1% hits; Potency, µM (doses to about 114 µM), usual class: inhibitors; further: nearly all actives have a fitted effect of over 65% in size
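Rat TrxR1 (90 nM in the dispensed reagent) was pre-reduced with 400 uM NADPH for 5 min at room temperature, then incubated with compound for 15 min. After 400 uM selenite was added, NADPH fluorescence (Ex 340/Em 450 nm) was followed for 8 min.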
ALOX12 inh = inhibitors of human 12S-lipoxygenase ALOX12; purified 12hLO, xylenol orange hydroperoxide absorbance; 580,000 compounds, 1.1% hits; Potency, µM (titrated, usually from 108 µM), actives largely listed as inhibitors; AID 1671190; P18054
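Purified human 12hLO (150 nM final) in 25 mM Hepes, 0.01% Triton X-100, pH 7.0 was preincubated 15 min at room temperature with compound. Then 40 uM arachidonic acid was added, 30 min. Hydroperoxide was read by Fe-XO absorbance ratio 573/405 nm.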
mIDH1 inhibitor = blocks human mutant IDH1 R132H enzyme | Potency, µM (titrated, usually from 76.6 µM), actives largely listed as inhibitors | 390,000 compounds, 0.093% hits | IDH1-R132H enzyme, NADPH consumption, diaphorase/resazurin fluorescence; further: nearly all actives have a fitted effect of over 65% in size
Target sequence (O75874 whole entry R132H, stated change not applied): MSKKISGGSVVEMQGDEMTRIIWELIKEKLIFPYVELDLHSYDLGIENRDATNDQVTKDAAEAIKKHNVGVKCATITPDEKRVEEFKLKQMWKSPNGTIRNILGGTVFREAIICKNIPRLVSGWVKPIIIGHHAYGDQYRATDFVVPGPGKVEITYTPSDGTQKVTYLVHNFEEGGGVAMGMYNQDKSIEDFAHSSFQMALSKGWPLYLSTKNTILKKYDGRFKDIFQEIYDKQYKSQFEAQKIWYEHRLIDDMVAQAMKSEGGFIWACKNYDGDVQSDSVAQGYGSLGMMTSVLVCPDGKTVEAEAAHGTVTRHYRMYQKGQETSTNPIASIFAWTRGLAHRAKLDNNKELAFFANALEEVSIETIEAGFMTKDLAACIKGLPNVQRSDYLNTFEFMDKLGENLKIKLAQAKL
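IDH1-R132H (0.5 ug/mL dispensed) in pH 7.5 Tris buffer was preincubated 30 min with compound, then given a substrate mix of 0.016 mM NADPH and 2 mM alpha-KG for 80 min at room temperature; remaining NADPH was read by diaphorase/resazurin fluorescence.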
Glioma ERSR ind = inducers of ER stress response in human glioma cells; U87-MG GRP78 promoter luciferase reporter, 16 h; Potency, µM, hits mostly activators; 420,000 compounds, 0.02% hits; further: series mostly up to about 76 µM; nearly all actives have a fitted effect of over 35% in size
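Stably transfected U87-MG human glioma cells carrying a GRP78-based luminescent sensor were seeded at 1000 cells/well, pin-dosed with compounds and incubated 16 h. Luciferase reagent was then added, and end-point luminescence was read after 10 min at room temperature.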
Anesthetic bind = candidate novel general anesthetic via apoferritin binding; P02791; apoferritin/1-aminoanthracene competitive binding, fluorescence; Potency, µM (titrated, usually from 77.5 µM), most hits filed as inhibitors; 350,000 compounds, 0.074% hits; further: nearly all actives have a fitted effect of over 20% in size
Target sequence (P02791 2-175 limits assumed): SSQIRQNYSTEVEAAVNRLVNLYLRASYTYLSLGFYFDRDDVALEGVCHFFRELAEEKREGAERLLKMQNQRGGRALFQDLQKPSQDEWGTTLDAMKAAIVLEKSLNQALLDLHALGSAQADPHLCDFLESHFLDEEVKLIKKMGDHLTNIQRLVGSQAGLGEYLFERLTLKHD
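10 uM apoferritin + 50% sat. 1-AMA, PBS; cpd 10 min RT; Ex380/Em535 endpoint; normalized to free probe vs complex; 4-param Hill fit; propofol titration as pos. ctrl.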
TrxR1 substrate = substrates of rat thioredoxin reductase 1. O89049. purified TrxR1 substrate turnover, NADPH consumption readout. Potency, µM (series often up to 114 µM). 390,000 compounds, 0.01% hits. AID 588456; further: nearly all actives have a fitted effect of over 50% in size
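Rat TrxR1, dispensed at 90 nM, was prereduced with 400 uM NADPH (final) for 5 min at ~22 deg C, then incubated with compound 15 min before 400 uM selenite. A first-read NADPH fluorescence drop versus no-compound background flagged substrates.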
Numbers stand for hits; – = inactive; ? = inconclusive; · = no result shown; ! = repeats disagree; [ ] = remark or other dose. The call rests on the fitted dose curve; in most records, active means well fitted curve in the direction sought with a large enough effect; inconclusive means small, poorly fitted or top-dose-only effect, or another doubt; inactive means no such curve, though single readings can be large; an effect the other way counts as inactive or inconclusive.

SMILES	rTrxR1 inhibitor	ALOX12 inh	mIDH1 inhibitor	Glioma ERSR ind	Anesthetic bind	TrxR1 substrate
Cc1ccc(C(=O)CCNc2ccc(Br)cc2)o1	–	–	–	–	–	–
Cc1cc(-c2nnc(-c3ccccc3)c(-c3ccccc3)n2)c(C)o1	32µM	?	–	–	?	–
COc1ccc(CNC(=O)CCS(=O)(=O)c2ccc(Br)cc2)cc1	–	–	–	–	–	–
CCOc1ccc(C(c2c(O)cc(C)n(CCOC)c2=O)N2CCN(c3ccccc3)CC2)cc1 (centres undefined)	11µM	–	–	–	–	–
COc1ccc(CCNC(=O)C2Cn3cccc3C(=O)N2C)cc1OC (centres undefined)	·	–	·	·	·	·
COc1cc(CCC(=O)Nc2ccc(S(=O)(=O)N3CCOCC3)cc2)cc(OC)c1OC	–	–	–	–	·	–
C#CCN1CCC(C(=O)N2CCN(c3cccc(C(F)(F)F)c3)CC2)CC1	·	–	·	·	·	·
CCOCCCNC(=O)CS(=O)(=O)Cc1nc(-c2ccc(C)cc2)oc1C	·	–	·	·	·	·
Nc1ccccc1/C=C/c1ccnc2ccccc12	–	·	·	–	·	–
COc1ccc(NC(=O)/C(C#N)=C/c2ccc(Sc3nncn3C)c([N+](=O)[O-])c2)cc1	50µM	–	–	–	–	–
CC(=O)c1cccc(NC(=S)NC(=O)c2ccccc2)c1	35.5µM	?	–	–	–	–
O=C(COC(=O)c1ccc([N+](=O)[O-])o1)Nc1ccc2c(c1)OCO2	17.8µM	–	–	–	·	–
CCc1cccc(CC)c1NC(=O)CN1C(=O)C(=O)c2ccccc21	–	–	–	–	–	–
O=C(O)CSC1=NS(=O)(=O)c2ccccc21	–	·	·	–	·	–[0.0914 µM]
O=c1cc(-c2ccc(O)cc2O)oc2ccccc12	·	·	·	–	·	·
COCc1nnc2n1CCC(NC(=O)CCc1nc3ccccc3s1)CC2 (centres undefined)	·	–	·	·	·	·
COC(=O)c1ccc(C2/C(=C(\O)c3cccc(OC)c3)C(=O)C(=O)N2c2ccccn2)cc1 (centres undefined)	·	1.12µM	·	·	·	·
Cc1ccc(Sc2ccnc3cc(Cl)ccc23)cc1	·	–	·	·	·	·
CCN1/C(=C/C=C/C=C/C=C/c2sc3ccccc3[n+]2CC)Sc2ccccc21	–	40µM	–	–	–	–
CCc1ccc(/C=C/C(=O)c2cc(Br)ccc(=O)c2O)cc1	?	?	–	–	–	–
O=C(NC(=S)Nc1ccc(Cl)c(C(=O)O)c1)c1ccc(OCc2ccccc2)cc1	–	3.55µM	–	–	?	–
CN(C)c1cc(-c2cccc(NS(C)(=O)=O)c2)ncn1	·	35µM	·	–	·	·
COc1cc(/C=C2/C(=O)NN(c3ccc(C)c(Cl)c3)C2=O)cc([N+](=O)[O-])c1O	–	40µM	–	–	–	–
Cn1c(/C=C/c2ccc([N+](=O)[O-])o2)nc2ccccc2c1=O	10µM	·	–	–	–	–
COc1ccc(N(C(=O)CCl)C(C(=O)NCCc2ccccc2)c2cccs2)cc1Cl (centres undefined)	14µM	?	–	–	–	–
SMILES	rTrxR1 inhibitor	ALOX12 inh	mIDH1 inhibitor	Glioma ERSR ind	Anesthetic bind	TrxR1 substrate
CC(=O)c1ccc(C(=O)O)s1	·	15.8µM	·	·	·	·
COCCCNc1nc2ccccc2nc1NS(=O)(=O)c1ccc(Cl)cc1	–	–	–	–	–	–
CN(C)CCC(=O)c1ccc(F)cc1	1.1µM	–	–	–	–	–
COc1ccc(Cl)cc1-n1c(=O)c(C#N)cc2c(=O)n3cccc(C)c3nc21	·	–	·	·	·	·
COc1ccc(N/C=C2\C(=O)CCc3c2oc2cc(Cl)c(O)c(Cl)c32)cc1	–	6.3µM	–	–	–	–
Oc1ccc(-c2nc(=S)[nH][nH]2)cc1	–	?	–	–	–	–
COc1ccc(C2=C(O)C(=O)N(CCc3ccccc3)C2c2ccc(C(=O)O)cc2)cc1 (centres undefined)	·	17.8µM	·	·	·	·
Cc1ccc(C2C(C(=O)c3ccco3)=C(O)C(=O)N2c2ncccn2)cc1 (centres undefined)	–	–	–	–	–	–
O=C(COc1ccc(/C=C\[N+](=O)[O-])cc1)N1CCOCC1	14.1µM	–	–	–	–	–
COc1ccc(-c2nn(-c3ccc(F)cc3)c(OC(C)=O)c2-c2ccc(NC(C)=O)cc2)cc1OC	·	11µM	·	·	·	·
CN(C)c1ccc(CNC(=O)c2csc(N3CCN(CCc4ccccc4)C3=O)n2)cc1	·	–	·	·	·	·
Cc1ccc(C)c(C(=O)N2CCCC(n3cc(-c4nc(C(C)C)no4)nn3)C2)c1 (centres undefined)	·	–	·	·	·	·
COc1cc(Br)cc(CN2CCN(C/C=C/c3ccccc3)CC2)c1O	–[11.4 µM]	14µM	–	–	–	–[11.4 µM]
CCCCOc1c(Br)cc(/C=C2\N=C(C)OC2=O)cc1OCC	39.8µM	?	?	–	–	–
CCCCCOc1ccc(C(=O)N2CCC(c3nc4ccccc4o3)CC2)cc1	·	–	·	·	·	·
CCOC(=O)C(=NC(C)CC)NNc1ccc(Br)cc1 (centres undefined)	–	28.2µM	–	–	–	–
O=C(OCCc1ccccc1)c1cc(O)c(O)c(O)c1	–	2.82µM	–	–	·	–
S=C(NCCc1ccccc1)N/N=C/c1ccccc1Br	·	35.5µM	·	·	·	·
COc1ccc(Cn2nc(-c3ccccc3)nc2C2CCC(=O)NC2)cc1 (centres undefined)	·	–	·	·	·	·
CCCc1cc(=O)oc2cc(OC(=O)CN3C(=O)NC4(CCCC4)C3=O)ccc12	79.4µM	–	–	–	·	–
CSc1ccc(CCNC(=O)C(CCS(C)(=O)=O)N2Cc3ccccc3C2=O)cc1 (centres undefined)	·	–	·	·	·	·
N#Cc1cnc2nc1NCCCCCCC2	·	?	–	–	·	·
O=C(CN(CC(=O)Nc1ccc(F)cc1)CC(=O)Nc1ccc(F)cc1)Nc1ccc(F)cc1	·	13µM	·	·	·	·
CC(CCN1CCC(CN2C(=O)C(=O)NC[C@@H]2Cc2ccccc2)CC1)c1ccccc1 (some centres undefined)	–	40µM	–	–	·	–
Cc1oc(-c2cccs2)nc1C(=O)N1CCOC(C)C1 (centres undefined)	·	–	·	·	·	·
SMILES	rTrxR1 inhibitor	ALOX12 inh	mIDH1 inhibitor	Glioma ERSR ind	Anesthetic bind	TrxR1 substrate
COC(=O)c1sc(=S)n(-c2ccc(Br)cc2)c1N	·	11µM	·	·	·	·
COc1ccc(C2(c3nc(C4CC(=O)N(c5ccc(C)cc5)C4)no3)CC2)cc1 (centres undefined)	·	–	·	·	·	·
CC1CCCN(S(=O)(=O)c2ccc(NC(=O)c3cccc(-n4cnnn4)c3)cc2)C1 (centres undefined)	–	–	–	–	14µM	–
N#Cc1ccc(C(=O)N2CC[C@H]3NC(=O)N(c4ccccc4)C(=O)[C@H]32)cc1	·	–	·	·	·	·
C=CCn1c(Sc2ncc([N+](=O)[O-])s2)n[nH]c1=O	0.32µM	?	–	–	–	–
N#Cc1c(-c2ccccc2)cc(-c2ccc3c(c2)OCO3)[nH]c1=O	–	?	–	–	·	–
Fc1ccc(NC(=S)NCCc2c[nH]c3ccccc23)cc1	·	–	·	·	·	·

Screening results: PubChem BioAssay, National Center for Advancing Translational Sciences (NCATS)
